In PubChem BioAssay AID602468 (The Scripps Research Institute Molecular Screening Center, 2012):
Calls of active or inactive are those of the source. No rule for the calls is given here.

System: MBM
Experiment: cysteine-reactive anti-target inhibition count, late-stage follow-up, selectivity assay for PME-1 inhibitor project, gel-based competitive ABPP, fluorescence, MBM, Neuro-2A (AID 602468)
Details: MBM or Neuro-2A, in vitro, at 10 µM, hits give low values

With `CC[C@@]1(c2ccc(C)cc2)C(=O)N(C(=O)OC(C)C)N1C(=O)OC(C)C` the number of anti-targets inhibited was 0 (inactive).
